# In ChEMBL document CHEMBL2218924, “A broad activity screen in support of a chemogenomic map for kinase signalling research and drug discovery” (Biochem J, 2013):
# Legend:
# [1] = molecular target: Tyrosine-protein kinase SYK (Homo sapiens) (UniProt P43405); conditions: at 10 µM
# [2] = molecular target: T1, Mitogen-activated protein kinase kinase kinase 7 (Homo sapiens) (UniProt O43318); conditions: at 1 µM
# T1 sequence (whole entry): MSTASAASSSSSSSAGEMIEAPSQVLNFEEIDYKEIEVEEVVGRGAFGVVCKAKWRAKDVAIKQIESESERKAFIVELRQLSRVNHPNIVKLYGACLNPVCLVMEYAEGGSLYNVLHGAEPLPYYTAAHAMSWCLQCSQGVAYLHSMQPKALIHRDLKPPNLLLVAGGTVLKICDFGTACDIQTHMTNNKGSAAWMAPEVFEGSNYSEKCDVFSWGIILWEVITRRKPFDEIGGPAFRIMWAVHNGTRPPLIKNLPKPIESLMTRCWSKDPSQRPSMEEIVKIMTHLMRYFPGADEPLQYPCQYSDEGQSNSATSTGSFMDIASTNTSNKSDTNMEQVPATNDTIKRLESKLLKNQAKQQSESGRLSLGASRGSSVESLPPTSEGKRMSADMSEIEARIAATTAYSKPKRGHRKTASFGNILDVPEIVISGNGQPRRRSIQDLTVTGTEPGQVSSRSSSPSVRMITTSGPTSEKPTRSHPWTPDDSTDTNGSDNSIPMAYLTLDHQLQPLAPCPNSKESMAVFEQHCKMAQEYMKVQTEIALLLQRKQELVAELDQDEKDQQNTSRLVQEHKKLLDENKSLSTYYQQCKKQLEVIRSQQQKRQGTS
# [3] = molecular target: T1, Mitogen-activated protein kinase kinase kinase 7 (Homo sapiens); conditions: at 10 µM
# [4] = molecular target: T2, Serine/threonine-protein kinase TAO1 (Homo sapiens) (UniProt Q7L7X3); conditions: at 1 µM
# T2 sequence (whole entry): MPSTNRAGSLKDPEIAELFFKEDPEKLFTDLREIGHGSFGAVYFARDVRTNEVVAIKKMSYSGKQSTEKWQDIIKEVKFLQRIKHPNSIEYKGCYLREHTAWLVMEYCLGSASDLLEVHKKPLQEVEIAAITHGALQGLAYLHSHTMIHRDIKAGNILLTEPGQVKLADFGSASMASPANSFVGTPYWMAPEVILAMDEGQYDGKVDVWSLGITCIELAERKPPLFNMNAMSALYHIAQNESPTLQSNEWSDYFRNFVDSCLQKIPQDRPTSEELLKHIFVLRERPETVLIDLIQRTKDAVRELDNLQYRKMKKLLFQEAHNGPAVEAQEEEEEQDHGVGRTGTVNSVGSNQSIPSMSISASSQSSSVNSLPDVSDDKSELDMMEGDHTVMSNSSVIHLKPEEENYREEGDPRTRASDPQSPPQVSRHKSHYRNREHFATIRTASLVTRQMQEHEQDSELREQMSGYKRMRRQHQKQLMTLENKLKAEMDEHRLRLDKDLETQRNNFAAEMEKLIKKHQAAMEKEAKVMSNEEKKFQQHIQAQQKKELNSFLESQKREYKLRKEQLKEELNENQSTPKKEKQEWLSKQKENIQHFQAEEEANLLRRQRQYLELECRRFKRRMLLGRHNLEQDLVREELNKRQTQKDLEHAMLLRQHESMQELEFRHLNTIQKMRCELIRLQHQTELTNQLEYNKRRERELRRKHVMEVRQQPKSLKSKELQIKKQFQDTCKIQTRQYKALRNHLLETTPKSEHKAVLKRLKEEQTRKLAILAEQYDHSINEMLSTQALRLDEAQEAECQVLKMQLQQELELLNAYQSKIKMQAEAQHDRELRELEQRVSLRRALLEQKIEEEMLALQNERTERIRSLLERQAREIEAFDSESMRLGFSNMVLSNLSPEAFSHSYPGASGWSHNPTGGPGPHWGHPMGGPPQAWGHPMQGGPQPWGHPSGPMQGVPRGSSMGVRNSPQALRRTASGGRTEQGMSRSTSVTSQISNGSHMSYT
# [5] = molecular target: T2, Serine/threonine-protein kinase TAO1 (Homo sapiens); conditions: at 10 µM
# [6] = molecular target: T3, Serine/threonine-protein kinase TAO2 (Homo sapiens) (UniProt Q9UL54); conditions: at 1 µM
# T3 sequence (whole entry): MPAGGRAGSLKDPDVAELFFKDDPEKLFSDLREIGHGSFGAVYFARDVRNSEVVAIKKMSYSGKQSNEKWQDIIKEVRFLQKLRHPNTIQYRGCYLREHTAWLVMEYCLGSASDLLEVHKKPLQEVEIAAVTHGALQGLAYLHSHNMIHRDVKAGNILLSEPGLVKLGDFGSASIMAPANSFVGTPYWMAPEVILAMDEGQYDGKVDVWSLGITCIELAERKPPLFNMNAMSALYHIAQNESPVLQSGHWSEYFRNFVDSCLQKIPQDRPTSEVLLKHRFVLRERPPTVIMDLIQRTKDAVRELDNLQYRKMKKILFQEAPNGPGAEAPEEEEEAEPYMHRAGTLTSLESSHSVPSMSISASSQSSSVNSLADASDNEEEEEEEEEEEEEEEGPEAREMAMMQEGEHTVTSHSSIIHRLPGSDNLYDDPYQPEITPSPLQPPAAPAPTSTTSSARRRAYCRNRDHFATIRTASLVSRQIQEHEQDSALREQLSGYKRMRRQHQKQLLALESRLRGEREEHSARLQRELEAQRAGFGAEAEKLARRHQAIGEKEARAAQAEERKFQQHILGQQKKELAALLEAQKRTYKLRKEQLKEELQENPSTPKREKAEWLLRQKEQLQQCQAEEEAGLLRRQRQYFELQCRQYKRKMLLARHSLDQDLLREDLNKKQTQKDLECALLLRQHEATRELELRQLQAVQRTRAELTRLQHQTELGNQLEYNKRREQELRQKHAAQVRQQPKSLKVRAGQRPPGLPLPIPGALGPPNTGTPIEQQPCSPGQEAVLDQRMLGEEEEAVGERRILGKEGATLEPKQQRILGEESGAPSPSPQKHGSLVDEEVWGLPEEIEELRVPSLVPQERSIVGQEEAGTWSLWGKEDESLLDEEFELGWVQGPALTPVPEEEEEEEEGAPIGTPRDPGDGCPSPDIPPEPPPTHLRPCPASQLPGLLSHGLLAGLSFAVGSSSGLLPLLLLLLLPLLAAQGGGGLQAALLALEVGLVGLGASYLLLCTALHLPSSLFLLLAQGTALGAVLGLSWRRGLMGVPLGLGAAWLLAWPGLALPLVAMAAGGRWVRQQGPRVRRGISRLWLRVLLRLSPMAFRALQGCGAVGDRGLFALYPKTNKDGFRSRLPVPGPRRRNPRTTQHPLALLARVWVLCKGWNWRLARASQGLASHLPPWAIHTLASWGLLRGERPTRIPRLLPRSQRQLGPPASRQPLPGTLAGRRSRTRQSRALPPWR
# [7] = molecular target: T3, Serine/threonine-protein kinase TAO2 (Homo sapiens); conditions: at 10 µM
# [8] = molecular target: T4, Serine/threonine-protein kinase TAO3 (Homo sapiens) (UniProt Q9H2K8); conditions: at 1 µM
# T4 sequence (whole entry): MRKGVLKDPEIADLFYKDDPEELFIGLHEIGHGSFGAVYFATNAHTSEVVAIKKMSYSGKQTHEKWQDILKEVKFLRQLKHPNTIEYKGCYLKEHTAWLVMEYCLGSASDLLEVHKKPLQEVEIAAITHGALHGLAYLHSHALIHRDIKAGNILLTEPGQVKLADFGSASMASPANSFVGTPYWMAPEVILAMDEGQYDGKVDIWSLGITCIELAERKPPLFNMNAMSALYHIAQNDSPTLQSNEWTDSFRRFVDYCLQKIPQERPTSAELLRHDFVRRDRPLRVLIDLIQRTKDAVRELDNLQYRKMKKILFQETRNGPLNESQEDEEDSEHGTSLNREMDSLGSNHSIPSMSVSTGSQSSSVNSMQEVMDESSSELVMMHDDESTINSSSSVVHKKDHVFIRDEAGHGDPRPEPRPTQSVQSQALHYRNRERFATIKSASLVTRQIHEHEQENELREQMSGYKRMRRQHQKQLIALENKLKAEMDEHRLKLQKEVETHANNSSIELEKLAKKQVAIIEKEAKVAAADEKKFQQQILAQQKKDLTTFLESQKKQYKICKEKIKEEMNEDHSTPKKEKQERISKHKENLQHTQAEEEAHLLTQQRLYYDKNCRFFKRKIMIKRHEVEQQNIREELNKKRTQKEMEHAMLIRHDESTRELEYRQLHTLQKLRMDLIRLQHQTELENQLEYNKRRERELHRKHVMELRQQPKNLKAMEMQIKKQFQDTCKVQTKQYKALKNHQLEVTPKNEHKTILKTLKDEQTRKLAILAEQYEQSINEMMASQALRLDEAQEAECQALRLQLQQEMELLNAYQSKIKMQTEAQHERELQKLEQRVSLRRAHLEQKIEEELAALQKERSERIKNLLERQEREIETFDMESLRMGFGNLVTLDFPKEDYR
# [9] = molecular target: T4, Serine/threonine-protein kinase TAO3 (Homo sapiens); conditions: at 10 µM
smiles,measurement,setting,value
CCCC(=O)Oc1ccc2[nH]c(C(=O)c3cc4ccccc4[nH]3)cc2c1,residual activity,[1],101%
same,residual activity,[2],83%
same,residual activity,[3],87%
same,residual activity,[4],91%
same,residual activity,[5],81%
same,residual activity,[6],104%
same,residual activity,[7],83%
same,residual activity,[8],89%
same,residual activity,[9],86%
